# Experiments:
# Assay type in all cases: functional
# [1] = molecular target: Solute carrier family 2, facilitated glucose transporter member 1 (Homo sapiens) (UniProt P11166); assay: ST_JUDE_LEISH: Cytotoxicity at 2uM final concentration against transgenic Leishmania Mexicana promastigotes LmGLUT1 that are glucose transport deficient and complemented with the human glucose transporter GLUT1. Activity is measured by DNA content using SYBR green in vitro
# [2] = molecular target: Hexose transporter 1 (Plasmodium falciparum) (UniProt O97467); assay: ST_JUDE_LEISH: Cytotoxicity at 2uM final concentration against transgenic Leishmania Mexicana promastigotes LmPfHT that are glucose transport deficient and complemented with the Plasmodium falciparum hexose transporter. Activity is measured by DNA content using SYBR green in vitro
# [3] = molecular target: Glucose transporter (Leishmania mexicana) (UniProt O61059); assay: ST_JUDE_LEISH: Cytotoxicity at 2uM final concentration against transgenic Leishmania Mexicana promastigotes LmGT2 that are glucose transport deficient and complemented with the L. Mexicana glucose transporter 2. Activity is measured by DNA content using SYBR green in vitro
# Sequence of Solute carrier family 2, facilitated glucose transporter member 1 (Homo sapiens) (P11166 whole entry): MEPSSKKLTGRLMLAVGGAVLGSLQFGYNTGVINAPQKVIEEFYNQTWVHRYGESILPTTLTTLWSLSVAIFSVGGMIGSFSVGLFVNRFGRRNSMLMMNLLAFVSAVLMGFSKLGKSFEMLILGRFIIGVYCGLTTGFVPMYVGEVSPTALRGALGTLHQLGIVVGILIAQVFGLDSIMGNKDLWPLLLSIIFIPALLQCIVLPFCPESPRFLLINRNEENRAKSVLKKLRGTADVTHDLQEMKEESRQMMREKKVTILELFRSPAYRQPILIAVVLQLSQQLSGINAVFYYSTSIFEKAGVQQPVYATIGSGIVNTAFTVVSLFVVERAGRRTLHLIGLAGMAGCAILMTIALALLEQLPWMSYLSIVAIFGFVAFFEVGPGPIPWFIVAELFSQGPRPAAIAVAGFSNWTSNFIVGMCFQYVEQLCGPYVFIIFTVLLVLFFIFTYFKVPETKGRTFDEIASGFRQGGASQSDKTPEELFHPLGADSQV
SMILES,inhibition [1] [%],inhibition [2] [%],inhibition [3] [%]
CC(=NNC(=N)N)C(=O)Nc1ccc(Cl)c(Cl)c1,1.75,1.53,2.25
CN1CCN(c2ccnc3ccc(NC(=O)Nc4ccc(Br)cc4)cc23)CC1,-0.59,0.3,0.32
CCC(=C(CC)c1ccc(O)c(CNC2CCCCC2)c1)c1ccc(O)c(CNC2CCCCC2)c1,23.6,8.98,-1.26
COc1ccc(NC(=O)Nc2ccc(-c3ccccc3)cc2)cc1Cn1nc(Cl)c(N2CCCNCC2)cc1=O,0.73,0.83,0.02
O=c1cc(NCCCNCc2cccc3c2OC(F)(F)O3)[nH]c2ccccc12,2.3,1.38,1.85
Cc1ccc(C)c(Cn2ccc3nc(Cl)nc(Cl)c32)c1,7.99,5.11,0.45
CC(=O)C1=NN(c2ccc(Cl)cc2)C(c2cccs2)N1c1ccccc1 (stereo unspecified),1.62,0.36,0.54
CC(C)(C)OC(=O)NCc1ccc(Nc2nnc(-c3cccc(OCC(=O)NCc4cc(C(F)(F)F)cc(C(F)(F)F)c4)c3)o2)cc1,0.8,1.63,1.12
CCc1ccc(C2CCN(CCCCNC(=O)c3ccc(-c4ccc(C(F)(F)F)cc4)cc3)CC2)c(OCCO)c1,7.26,7.58,6.13
Cc1ccc(S(=O)(=O)NC2CCN(c3ccnc4cc(Cl)ccc34)C2)cc1 (stereo unspecified),3.79,3.39,4.19
O=C(/C=C/c1ccc(Cl)c(Cl)c1)NCC[C@@H]1C[C@H]1CCN1CCC(c2c[nH]c3ccccc23)CC1,9.6,8.4,6.24
Cc1ccc2c(O)c([N+](=O)[O-])c(O)nc2c1,-1.72,1.03,1.6

# — ChEMBL document CHEMBL3433997, “St. Jude Leishmania screening dataset” (2016)
